Compound activity: PubChem BioAssay, National Center for Advancing Translational Sciences (NCATS)
Rows were chosen to be rich in hits. Some 9.2% of all compounds tested hit in one or more screens of this group.
Rab9 prom act: qHTS Assay for Rab9 Promoter Activators; Huh7 Rab9 promoter-luciferase reporter, luminescence, 24 h; Potency, µM (doses to about 9.22 µM), hits mostly activators; 2.8% of 320,000 active; AID 485297, 2010; also: nearly all actives have a fitted effect of over 60% in size
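Using Huh7 cells stably transfected with Rab9 promoter–luciferase, compounds were incubated 24 h at 37 °C, 5% CO2; luciferase luminescence was read 10 min after reagent addition.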
ELG1 genotoxic: qHTS screen for small molecules that induce genotoxicity in human embryonic kidney (HEK293T) cells expressing luciferase-tagged ELG1. HEK293T ELG1-luciferase reporter, luminescence, 16 h. Potency, µM (top dose mostly 46 µM), most hits filed as activators. 1.3% of 330,000 active; also: nearly all actives have a fitted effect of over 60% in size
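Luminescence read-out: rising ELG1-luciferase signal, reflecting elevated ELG1 protein under genetic stress, flags genotoxic compounds. Cells were treated for 16 hr at 37 °C before ONE-Glo detection.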
SMN2 splice up: qHTS Assay for Enhancers of SMN2 Splice Variant Expression | 2.8% of 210,000 active | AID 1458, 2008 | HEK293 SMN2-luciferase splicing reporter, luminescence, 30-36 h | Potency, µM (titrated, usually from 46.1 µM), actives largely listed as activators; also: nearly all actives have a fitted effect of over 55% in size
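qHTS luciferase splicing reporter: luminescence rises when SMN2 exon 7 is included in transfected HEK293 cells. Compound exposure lasted 30-36 h at 37C, with 4.5 mM final sodium butyrate as control, followed by a ONE-Glo read.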
FLuc counter: qHTS profiling assay for firefly luciferase inhibitor/activator using purifed enzyme and Km concentrations of substrates (counterscreen for miR-21 project) | purified FLuc, Km substrates, luminescence inhibition | Potency, µM (doses to about 57.5 µM), hits mostly inhibitors | 6.9% of 360,000 active | AID 588342, 2011; also: nearly all actives have a fitted effect of over 55% in size
Target sequence (P08659 whole entry, looked up): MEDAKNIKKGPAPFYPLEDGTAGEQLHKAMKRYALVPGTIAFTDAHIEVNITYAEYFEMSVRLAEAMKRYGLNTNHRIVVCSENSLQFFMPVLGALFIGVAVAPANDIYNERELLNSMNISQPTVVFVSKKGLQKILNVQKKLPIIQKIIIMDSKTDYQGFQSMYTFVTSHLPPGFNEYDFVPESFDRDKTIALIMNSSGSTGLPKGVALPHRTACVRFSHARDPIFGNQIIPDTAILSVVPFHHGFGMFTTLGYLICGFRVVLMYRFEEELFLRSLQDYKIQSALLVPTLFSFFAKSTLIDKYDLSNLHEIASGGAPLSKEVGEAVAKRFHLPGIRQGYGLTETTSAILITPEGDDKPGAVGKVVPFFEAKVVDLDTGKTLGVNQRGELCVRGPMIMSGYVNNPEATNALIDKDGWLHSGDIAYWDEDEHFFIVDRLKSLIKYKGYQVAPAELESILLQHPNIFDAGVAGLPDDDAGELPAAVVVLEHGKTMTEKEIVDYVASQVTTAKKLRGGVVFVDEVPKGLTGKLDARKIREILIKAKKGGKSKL
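Purified P. pyralis luciferase (10nM final) with 10uM D-luciferin and 10uM ATP (Km levels) in 50mM Tris acetate pH 7.5, 10mM Mg acetate, 0.01% Tween-20, 0.05% BSA; qHTS 6-point titration, ~60 µM downward; luminescence read.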
ELG1 DNA repair: qHTS screen for small molecules that inhibit ELG1-dependent DNA repair in human embryonic kidney (HEK293T) cells expressing luciferase-tagged ELG1; HEK293T ELG1-luciferase reporter, luminescence, 16 h; DNA damage induced by 5-fluorouridine; 2.3% of 330,000 active; Potency, µM (titrated, usually from 46.1 µM), usual class: inhibitors; also: nearly all actives have a fitted effect of over 55% in size
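Luminescence from the luciferase reporter, measured 30 min after ONE-Glo reagent at room temperature, was the read-out. Beforehand, 2,000 cells per well were exposed for 16 hr at 37 °C to 5-fluorouridine together with compound or vehicle.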
NPC1 promoter act: qHTS Assay for NPC1 Promoter Activators; Huh7 NPC1 promoter luciferase reporter, 24 h; Potency, µM (doses to about 9.22 µM), most hits filed as activators; 2.4% of 320,000 active; AID 485313, 2010; also: nearly all actives have a fitted effect of over 60% in size
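NPC1 promoter–luciferase Huh7 cells; 24 h compound; luminescence.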
ELG1 FLuc counter: qHTS screen for small molecules that inhibit ELG1-dependent DNA repair: Hit Confirmation in Cell-Based Luciferin Assay; shares compounds with ELG1 DNA repair; cell-free firefly luciferase luminescence counter-screen, ViewLux; Potency, µM (titrated, usually from 46.1 µM), most hits filed as inhibitors; 3% of 350 active
ELG1-Luc inh: HTS assay for small molecules that inhibit ELG1-dependent DNA repair in human embryonic kidney (HEK293T) cells expressing luciferase-tagged ELG1: Hit Confirmation; shares compounds with ELG1 DNA repair; HEK293T ELG1-luciferase levels, luminescence; cells co-treated with 5-fluorouridine; Potency, µM (highest dose often 46.1 µM), actives largely listed as inhibitors; 68% of 670 active; AID 624248, 2012; also: nearly all actives have a fitted effect of over 55% in size
ELG1-Luc MMS: confirmation of human ELG1 repair inhibitors, MMS stimulated. AID 624249. 53% of 670 active. HEK293T luciferase-tagged ELG1 level, MMS stimulated. shares compounds with ELG1 DNA repair. Potency, µM (series often up to 46.1 µM), usual class: inhibitors; also: nearly all actives have a fitted effect of over 60% in size
ELG1 5-FU: qHTS screen for small molecules that inhibit ELG1-dependent DNA repair: Hit Confirmation with 5FU Viability; Potency, µM (doses to about 46.1 µM), actives largely listed as cytotoxic; shares compounds with ELG1 DNA repair; AID 624250, 2012; cell viability with 5-FU, ELG1-dependent repair; 670 tested, under 10 active;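 also: ELG1-luc HEK293T cells cotreated with 5-fluorouridine at 10 µM final; viability measured 16 h after compound addition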
ELG1 MMS viab: qHTS screen for small molecules that inhibit ELG1-dependent DNA repair: Hit Confirmation with MMS Viability | 33% of 670 active | Cell viability with MMS, ELG1-dependent DNA repair | AID 624251, 2012 | Potency, µM (series often up to 46.1 µM), hits mostly cytotoxic | shares compounds with ELG1 DNA repair;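 also: ELG1-luc HEK293T cells co-treated with 10 µM MMS; viability read 16 h after compound addition; nearly all actives have a fitted effect of over 60% in size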
ELG1 unstim viab: qHTS screen for small molecules that inhibit ELG1-dependent DNA repair: Hit Confirmation with Unstimulated Viability Assay; shares compounds with ELG1 DNA repair; cell viability counter-screen, unstimulated, luminescence; Potency, µM (titrated, usually from 45.9 µM), actives largely listed as cytotoxic; 8% of 900 active;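 also: compound exposure lasted 16 hours before reading; nearly all actives have a fitted effect of over 55% in size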
FLuc enzyme: qHTS screen for small molecules that inhibit ELG1-dependent DNA repair: Hit Confirmation in Biochemical Luciferin Assay; 10% of 350 active; purified firefly luciferase, luminescence counter-screen; AID 624253, 2012; Potency, µM (series often up to 57.5 µM), hits mostly inhibitors; shares compounds with ELG1 DNA repair
Hits are given with their value; . = inactive; ? = inconclusive; / = no result shown; [ ] = dose if it differs, or a comment. Calls follow the shape of the dose curve; as a rule, active = well fitted curve in the direction sought with a large enough effect; inconclusive = small, poorly fitted or top-dose-only effect, or another doubt; inactive = no such curve, though single readings can be large; an effect the other way counts as inactive or inconclusive.

SMILES	Rab9 prom act	ELG1 genotoxic	SMN2 splice up	FLuc counter	ELG1 DNA repair	NPC1 promoter act	ELG1 FLuc counter	ELG1-Luc inh	ELG1-Luc MMS	ELG1 5-FU	ELG1 MMS viab	ELG1 unstim viab	FLuc enzyme
C(=C\c1ccc2ccccc2n1)/c1ccc2ccccc2n1	/	/	/	/	/	/	.	/	/	/	/	.	0.291µM
CN(C)c1ccc(/C=C2\C=Cc3ccccc32)c(F)c1	/	/	/	/	/	/	/	/	/	/	/	.	/
CC1(C)Cc2c(c(N3CCOCC3)nc3sc4c(NCc5ccco5)nnnc4c23)CS1	.	.	?	.	4.1µM	.	.	4.5µM	.	?	?	.	.
COc1ccccc1-c1nc2c(c(SCC(=O)N3CCCCC3)n1)Cc1c(CO)cnc(C)c1O2	.	.[9.26 µM]	/	.	8.2µM	.	.	10µM	?	?	?	?	.
COc1ccc(NC(=O)C2CCC(CNS(=O)(=O)c3csc(C(N)=O)c3)CC2)cc1 (centres undefined)	/	/	/	.	/	/	/	/	/	/	/	/	/
Cc1ccc(Cl)cc1NC(=O)C(NS(=O)(=O)c1cccc2nsnc12)c1ccccc1 (centres undefined)	/	/	.	?	/	/	/	/	/	/	/	/	/
Cc1ccc(NS(=O)(=O)c2cccc(C(=O)N3CCN(C(=O)c4ccco4)CC3)c2)cc1	.	.	/	.	.	.	/	/	/	/	/	/	/
COc1ccccc1C(=O)COC(=O)c1ccccc1OCC(=O)Nc1ccc(SC(F)F)cc1	.	.	.	.	4.61µM	.	/	7.05µM	?	?	.	.	/
COc1cc2[nH]c(=O)n(CCCCCC(=O)N3CCN(c4ccccc4)CC3)c(=O)c2cc1OC	.	.	.	.	16µM	.	?	13µM	16µM	.	?	?	.
COC(=O)Nc1nc2ccc(C(=O)c3cccs3)cc2[nH]1	.	/	.	/	/	?	/	/	/	/	/	.	/
O=C(Nc1ccccn1)c1cccc(S(=O)(=O)N2CCCc3ccccc32)c1	.	.	/	.	?	.	/	/	/	/	/	/	/
O=C(Nc1ccc(F)cc1)C1CCC(CNc2c(N3CCCCC3)c(=O)c2=O)CC1 (centres undefined)	.	.	/	.	.	.	.	?	.	.	.	.	.
Cc1ccc(S(=O)(=O)NCCc2nnc3ccc(SCc4ccccc4F)nn23)cc1	/	/	/	.	/	/	/	/	/	/	/	/	/
CC(=O)N1CCN(CC(=O)Nc2ccccc2C(=O)Nc2ccccc2)CC1	/	.	/	/	?	/	/	3.5µM	.	?	.	.	/
Cc1ccc(-c2cc(C(F)F)n3ncc(C(=O)Nc4c(C)nn(Cc5c(Cl)cccc5Cl)c4C)c3n2)cc1	.	.	.	.	4.6µM	.	.	4µM	.	?	.	.	.
CCCCN(C(=O)COC(=O)c1ccccc1)c1c(N)n(CCC)c(=O)[nH]c1=O	/	.	/	/	.	/	/	/	/	/	/	/	/
COc1cc(/C=C2/C(C)=C(C#N)c3nc(N)c(C#N)c(C)c32)ccc1OCC(=O)O	.	.	?	.	.	.	/	/	/	/	/	/	/
c1ccc(Cn2nnnc2C(c2cccnc2)N2CCN(C3CCCCC3)CC2)cc1 (centres undefined)	.	.	.	.	3.3µM	.	/	?	?	.	.	.	/
CCOc1cc(/C=N/NC(=O)CSc2nnc(C)s2)ccc1OCc1ccccc1Cl	.	.	.	.	.	.	/	/	/	/	/	/	/
O=C(NC1CCCC1)c1cc(COc2ccc3ncccc3c2)on1	.	.	/	?	2.3µM	.	.	?	2.5µM	.	3.2µM	?	?
O=C(Nc1cnn(Cc2ccc(F)cc2)c1)c1cnn2c(C(F)F)cc(-c3ccccc3)nc12	.	.	/	.	2.3µM	.	?	5µM	13µM	?	?	?	.
Cc1ccccc1N1CCN(C2=NC(=O)/C(=C/c3cn[nH]c3-c3ccccc3)S2)CC1	.	.	.	.	0.82µM	.	.	1.3µM	.	?	.	.	.
COc1cc(NC(=O)C2CCC(CNc3c(N4CCCCC4)c(=O)c3=O)CC2)cc(OC)c1 (centres undefined)	.	.	.	.	?	.	.	11µM	.	?	.	?	.
C(=C\c1ccc2ccccc2n1)/c1cccnc1	/	/	/	/	/	/	.	/	/	/	/	?	0.291µM
Cn1c(=O)c2c(nc(Oc3ccc4ccccc4c3)n2C)n(C)c1=O	.	.	.	.	4.1µM	.	/	8.9µM	13µM	?	?	.	/
COCCn1c(=N)c(C(=O)NC(C)c2ccccc2)cc2c(=O)n3cc(C)ccc3nc21 (centres undefined)	/	/	.	.	/	/	/	/	/	/	/	/	/
COCCCNC(=O)CNC(=O)c1nn(-c2ccc(OC)c(Cl)c2)c(=O)c2ccccc12	.	.	/	.	.	.	/	/	/	/	/	/	/
